Assay outcomes: PubChem BioAssay, several laboratories
Shown are actives, neighbours in structure and some others; about 32% of the full set was active somewhere.
PostGolgi ctrl: growth of the yeast control strain, post-Golgi counter-screen; efflux-deficient yeast background strain, growth absorbance A615, 16 h; inhibition, % at 10 µM; 98,000 compounds, 5% hits; AID 738
PostGolgi yeast: growth inhibition of a yeast mutant, post-Golgi transport screen; inhibition, % at 10 µM; 98,000 compounds, 0.9% hits; post-Golgi transport phenotypic cell assay;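 further: yeast cells grown in 1536-well plates; yeast grown about 18 h at 30C before absorbance read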
CYP2C9 act: activators of human CYP2C9. P11712. recombinant CYP2C9, luciferin-H conversion, luminescence; stronger effect = higher value; factor 1 = untreated enzyme, 0 = blocked. activation factor at 5 µM. 96,000 compounds, 1.4% hits. AID 1024;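 active means activation factor of 2 or more for CYP2C9 at a 5 µM dose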
CYP2C9 inh: human CYP2C9 inhibition. P11712. inhibition, % at 5 µM. 96,000 compounds, 20% hits. CYP2C9 Supersomes, luciferin-H conversion, luminescence;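 active means blocking of liver enzyme CYP2C9 beyond about 50% at 5 µM, limit read from the data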
CYP2C19 act: increases human CYP2C19 enzyme activity | P33261 | recombinant CYP2C19, luciferin-H EGE luminescence; stronger effect = higher value; 0 = fully inhibited enzyme, 1 = untreated enzyme | activation factor at 5 µM | 96,000 tested, under 10 active | AID 1025;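 active means activation factor of at least 2 at 5 µM in the primary screen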
Target sequence (P33261 whole entry, looked up): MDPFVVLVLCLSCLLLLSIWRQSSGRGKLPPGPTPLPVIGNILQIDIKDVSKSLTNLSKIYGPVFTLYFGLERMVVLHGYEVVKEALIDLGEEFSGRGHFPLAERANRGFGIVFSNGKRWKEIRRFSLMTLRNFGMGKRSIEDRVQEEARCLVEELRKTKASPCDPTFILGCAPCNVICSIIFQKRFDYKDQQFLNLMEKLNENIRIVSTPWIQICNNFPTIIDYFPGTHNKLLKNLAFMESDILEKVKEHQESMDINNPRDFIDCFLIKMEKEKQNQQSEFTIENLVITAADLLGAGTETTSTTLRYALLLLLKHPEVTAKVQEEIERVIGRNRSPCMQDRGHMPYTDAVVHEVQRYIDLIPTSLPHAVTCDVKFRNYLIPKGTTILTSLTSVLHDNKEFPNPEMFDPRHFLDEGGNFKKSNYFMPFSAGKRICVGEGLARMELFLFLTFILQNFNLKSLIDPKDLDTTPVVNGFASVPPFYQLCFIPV
CYP2C19 inhib: blocks human cytochrome P450 2C19; AID 778; CYP2C19 Supersomes, luciferin-H EGE luminescence, 30 min; 96,000 compounds, 21% hits; inhibition, % at 5 µM; P33261;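 active means CYP2C19 inhibition above a set limit at 5 µM in the primary screen, cut at about 50% in these data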
Of the large screens only hits and unclear results are named; the others gave an inactive call. Unless noted, no stated cut-off is given here; in the data, active means inhibition above about 30%; inactive means the rest.

CCCCC(=O)Nc1cccc2c1C(=O)N(c1ccccc1)C2=O	CYP2C9 inh 67, CYP2C19 inhib 51
CC(C)C(=O)N(c1ccc2oc(=O)sc2c1)S(=O)(=O)c1cccs1	CYP2C9 inh 61, CYP2C19 inhib 97
O=C(Nc1ccc(N2CCOCC2)cc1N1CCOCC1)c1ccco1	PostGolgi ctrl 44
COc1ccc(NC(=O)CC2SC(=Nc3ccccc3)NC2=O)cc1 (stereo not drawn)	none
Cc1ccc(C(=O)Nc2c(C(=O)NCc3ccco3)cnn2-c2ccccc2)cc1	CYP2C9 inh 56
O=C(Nc1ccc(Oc2ccccc2)cc1)c1cnc2n(c1=O)CCS2	none
CCCC(=O)Nc1ccc(Br)c(Cl)c1	CYP2C19 inhib 60
CCOC(=O)c1c(NS(C)(=O)=O)sc2c1CCC(C)C2 (stereo not drawn)	PostGolgi ctrl 32, CYP2C9 inh 57
O=C(NCCc1ccccc1)c1ccc(-n2cnnn2)cc1	none
Cc1cccc(C)c1NC(=O)C(NC=O)c1ccccc1Cl (stereo not drawn)	PostGolgi ctrl 31
COC(=O)CN(c1c(C)cccc1C)S(C)(=O)=O	CYP2C19 inhib 56
COc1ccc(S(=O)(=O)N(C)CC(=O)Nc2ccccc2C(F)(F)F)cc1Cl	CYP2C19 inhib 53
O=C(CSc1nnnn1-c1ccc2c(c1)OCO2)NCc1ccccc1	CYP2C19 inhib 92
CN1CCN(CCCn2cnc3c(=O)oc4ccccc4c32)CC1	none
COc1ccc(C(=O)c2ccc(OC)c3cccc(O)c23)cc1OC	CYP2C9 inh 84
CCS(=O)(=O)N1Cc2ccccc2CC1C(=O)OCC(=O)Nc1ccc(SC(F)F)cc1 (stereo not drawn)	CYP2C9 inh 93.1, CYP2C19 inhib 77.8
COc1ccc(C2C3C(=O)N(Cc4ccccc4)C(=O)C3ON2c2ccccc2)c(OC)c1OC (stereo not drawn)	none
CCCCCCc1ccc(OCC(=O)OC)cc1OCC(=O)OC	none
CCN(Cc1ccccc1)C(=O)CCc1nc(-c2ccc(C)cc2)no1	PostGolgi ctrl 42, CYP2C9 inh 88, CYP2C19 inhib 81
CC(C)NS(=O)(=O)c1ccc(CCC(=O)Nc2ccc3c(c2)OCO3)cc1	CYP2C9 inh 52
CC(=O)NC(Cc1cc(C)ccc1C)C(=O)N1CCN(C(=O)Nc2ccc(C(C)=O)cc2)CC1 (stereo not drawn)	none
O=S(=O)(Nc1ccc2c(c1)OCCO2)c1cccs1	none
CCCC(=O)c1c(NC)cc(C)oc1=O	none
COCC(C)NC(=O)COc1ccc(Cl)cc1Cl (stereo not drawn)	none (no result: CYP2C9 act, CYP2C9 inh, CYP2C19 act, CYP2C19 inhib)
CCOC(=O)N1CCN(C(=O)Nc2ccc3nc(C)sc3c2)CC1	none
O=C1OC(Nc2ccc3c(c2)OCO3)c2ccccc21 (stereo not drawn)	CYP2C19 inhib 64
O=C(CCCCn1c(=O)[nH]c2ccccc2c1=O)NCCC1=CCCCC1	none
CCOC(=O)C1=C(C)NC(C)=C(C(=O)OCC)C1C(=O)OCC(=O)c1ccc2c(c1)OCCO2	CYP2C9 inh 85, CYP2C19 inhib 68
Cc1nc(SCC#N)c2c(C)c(C)sc2n1	none
O=S(=O)(NC1CCCC1)c1cccc(-c2nnc(-c3ccccc3)o2)c1	CYP2C9 inh 86.7
CCc1nnc(NC(=O)c2c(C)nn(-c3ccccc3)c2Cl)s1	none
COc1ccc(C2C(C(=O)Nc3cc(C)on3)c3ccccc3C(=O)N2C)cc1 (stereo not drawn)	CYP2C9 inh 69
Cc1ccc(C)c(NS(=O)(=O)c2ccc(OCC(=O)NCc3ccco3)cc2)c1	none
CCC(c1nnc(SCC(=O)NCCc2ccc(Cl)cc2Cl)o1)N(C)C (stereo not drawn)	CYP2C9 inh 58, CYP2C19 inhib 79
N#CCCCn1c(-c2ccccc2)noc1=O	none
COc1ccc(CCNC(=O)COc2ccc(-c3ccc(C)cc3)cc2)cc1OC	CYP2C9 inh 74.5
CS(=O)(=O)N(CC(=O)Nc1ccccc1Sc1ccccc1)C1CCCCC1	none
CCCCSc1nnc2[nH]c(=O)cc(N)n12	none
COc1ccc(-c2cc(C(F)(F)F)n3nc(C(=O)N4CCCC4)cc3n2)cc1	none
O=C(NCc1ccncc1)c1cnccn1	none
CC1CCN(c2ccc(NC(=O)c3cccnc3)cc2)CC1	CYP2C9 inh 72
Cc1ccc(N(Cc2cc(=O)[nH]c3ccccc23)C(=O)c2ccco2)cc1	none
O=C(N/C(=C\c1cccnc1)C(=O)N1CCOCC1)c1cccc(Br)c1	none
Cc1ccc(NC(=S)C2=C(O)c3sccc3N(C)S2(=O)=O)cc1	CYP2C9 inh 95.0
CCSc1nc2c(c(=O)[nH]1)C(C(C)C)C(C#N)=C(N)O2 (stereo not drawn)	none
CCOc1cc(C(=S)N2CCCCC2)ccc1OS(=O)(=O)c1ccc(Cl)cc1	CYP2C9 inh 80.6, CYP2C19 inhib 71.5
CCOC(=O)c1c(C)c(C(=O)NC2CCCCCC2)c(C)n1C	none
Cc1c(Cl)cccc1NC(=O)c1cccc(OC(F)F)c1	CYP2C19 inhib 71.9
CC1(C)Cc2c(c(N3CCOCC3)nc3sc(-c4ccc(C(=O)O)o4)c(N)c23)CO1	none (no result: CYP2C9 act, CYP2C9 inh, CYP2C19 act, CYP2C19 inhib)
COc1ccc2c(c1[N+](=O)[O-])CCC/C2=N/OC(=O)c1cccc2ccccc12	CYP2C9 act 2
Cc1noc(C)c1COc1ccc(C(=O)OCc2nnc(-c3ccc(Cl)cc3)o2)cc1	CYP2C9 inh 95, CYP2C19 inhib 79
CCOC(=O)/C(=C\c1cccnc1)C(=O)c1cc(C(C)=O)c(Nc2ccccc2)s1	PostGolgi ctrl 90, PostGolgi yeast 111, CYP2C9 inh 100, CYP2C19 inhib 65
O=C(c1ccc(F)cc1)C1CCN(C(=S)Nc2ccccc2)CC1	none
Cn1c(C(=O)N(Cc2ccccc2)Cc2ccccn2)cc2sccc21	CYP2C9 inh 91, CYP2C19 inhib 88
Cc1occc1C(=O)N1CCN(Cc2ccccc2)CC1	CYP2C19 inhib 90
COC(=O)CN1C(=O)C(O)(CC(=O)c2ccccc2)c2ccccc21 (stereo not drawn)	CYP2C19 inhib 51
COc1ccc(CCNC(=O)CCNS(=O)(=O)c2ccc3c(c2)CCN3C(C)=O)cc1OC	CYP2C9 inh 61.1
O=C(O)COCC(=O)Nc1ccc2c(c1)CCC2	none
CCOC(=O)N1CCN(C(=O)CSc2nnc(-c3ccccc3OC)o2)CC1	CYP2C9 act 2.2
Cc1ccc(N(CC(=O)Nc2ccccc2-c2ccccc2)S(=O)(=O)c2ccccc2)cc1	CYP2C9 inh 60, CYP2C19 inhib 55
Cc1ccc(NC(=O)CN(C)C(=O)CSc2n[nH]c(N)n2)cc1	none
Cc1ccc(C)c2[nH]c(=O)c(CN(CCN3CCOCC3)Cc3nnnn3CC3CCCO3)cc12 (stereo not drawn)	none
C=CCNC(=O)c1oc2ccc(S(=O)(=O)N(CC)CC)cc2c1C	none
O=C(NC1CC1)C1=COCCO1	none
CCN(CC)C(=O)CSc1nc(-c2ccc(C)cc2)nc2c1COC(C)(C)C2	PostGolgi ctrl 35.6
Cc1occc1C(=O)n1cnc2ccccc21	none
CCCC(=O)Nc1cccn(Cc2ccccc2Br)c1=O	CYP2C19 inhib 92
